The source made the active and inactive calls. The rule behind the calls is not given here.

Chain of Protein kinase 7 (PK7), Plasmodium falciparum 3D7 (PF3D7_0213400) (Q7YTF7 1-343): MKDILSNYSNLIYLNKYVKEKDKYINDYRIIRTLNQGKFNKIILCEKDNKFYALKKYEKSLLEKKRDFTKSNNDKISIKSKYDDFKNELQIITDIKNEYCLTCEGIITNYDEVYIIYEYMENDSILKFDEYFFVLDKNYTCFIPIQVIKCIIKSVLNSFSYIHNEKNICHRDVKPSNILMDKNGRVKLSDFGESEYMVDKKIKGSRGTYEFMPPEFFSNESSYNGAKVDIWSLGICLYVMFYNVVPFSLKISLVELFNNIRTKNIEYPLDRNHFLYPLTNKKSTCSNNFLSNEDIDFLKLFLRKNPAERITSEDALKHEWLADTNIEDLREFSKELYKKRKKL

This assay has as its target Protein kinase 7 (PK7), Plasmodium falciparum 3D7 (PF3D7_0213400) (UniProt Q7YTF7). As to the kind of experiment: inhibition of Plasmodium PK7 catalytic activity – biochemical, TCAMS antimalarial set, Kinase-Glo luminescence (AID 1159587). The note with it: recombinant PfPK7, Kinase-Glo ATP depletion luminescence.
As to `COc1ccc2nccc([C@@H](O)CN3CCC(NCc4cc5cc(C)ccc5s4)CC3)c2c1`, the result was inactive. The entry for `COc1ccccc1N1CCN(C(C(=O)NCc2ccc(C)cc2)c2ccc(C)cc2)CC1` (stereo not given) is “inactive”. The value for `CNCCNCc1cccc(-c2ccc(-c3nc4ccccc4[nH]3)s2)c1` was “inactive”.

Regarding `COc1ccccc1C1CCN(CCCCNC(=O)c2ccc(NC(=O)c3ccc(Cl)cc3)cc2)CC1`, the result was inactive.

As for `CN(C)CC(O)C(c1ccccc1)c1cccc(Br)c1` (stereo not given), the result was inactive. The value for `CC(C)N1CCN(C(CN2CCN(CCCOc3ccc(-c4ccccc4)cc3)CC2)c2ccc(F)cc2)CC1` (stereo not given) was “inactive”; that for `CN1CCN(Cc2nc(-c3ccc4c(Nc5ccc(Oc6ccccc6)cc5)ccnc4c3)cs2)CC1` was “inactive”; that for `CCN(CC)CC#Cc1ccc2[nH]c(C)c(Cl)c(=O)c2c1` was “inactive”. The entry for `O=S(=O)(NC1CCCCN(Cc2ccccc2O)C1)c1ccc(C(F)(F)F)cc1` (stereo not given) is “inactive”; for `NC1=NC2(CCCCC2)N(OCCCOc2cccc3ccccc23)C(N)=N1` it is “inactive”; for `Cc1cc(C(F)(F)F)nn1-c1ccc(NC(=O)c2ccco2)cc1` it is “inactive”.

For `NS(=O)(=O)NCCCN1CCN(c2ccccc2)CC1`, the outcome was inactive.

For `CC(C)(C)c1ccc(-c2cc3c(ccc4nc(N)nc(N)c43)[nH]2)cc1`, the result was inactive. For the compound `COc1ccccc1CCNc1nc(C)cc(NCCC(=O)NCCOc2ccccc2)n1`, the result was inactive. The entry for `CCOc1cc(C)ccc1N(C1CCN(CCCCNC(=O)c2ccc(-c3ccc(C(F)(F)F)cc3)cc2)CC1)S(=O)(=O)c1ccccc1` is “inactive”. The entry for `Cc1ccc(NC(=O)N2CCCN(CCCCCNC(=O)/C=C/c3ccc(Cl)c(Cl)c3)CC2)cc1C` is “inactive”. For the compound `NCc1cccc(-c2ccccc2CNC2CCN(Cc3ccccc3)CC2)c1`, the result was inactive. The value for `CCc1cc(=O)[nH]c(-n2nc(C)cc2NC(=O)CC(c2ccccc2)c2ccccc2)n1` was “inactive”; that for `COc1ccc2nccc([C@@H](O)CN3CCC(NC(=O)Cc4cc5ccccc5s4)CC3)c2c1` was “inactive”; that for `COc1ccc(C)cc1NC(=O)CSc1nc2cccnc2n1C1CCCCC1` was “inactive”. For the compound `CC(CN(C)C)C(=O)Nc1cccc(-c2cccc(-c3nc4ccccc4[nH]3)c2)c1` (stereo not given), the result was inactive. The entry for `CN(C)c1ccc(Br)c(Br)c1` is “inactive”; for `CCCCCN1CCC(CNS(=O)(=O)c2ccc(C(=O)Nc3cccc(C(F)(F)F)c3)cc2)CC1` it is “inactive”. The value for `CN(C)CCN(C)Cc1ccc(-c2ccc(NS(=O)(=O)c3cccc4cccnc34)cc2)cc1` was “inactive”; that for `O=C(NCC1CCC(C(=O)O)CC1)c1ccc(/C=C/C(=O)N2CCc3ccccc3C2c2ccc3c(c2)OCO3)cc1` (stereo not given) was “inactive”; that for `O=C(Nc1ccc([N+](=O)[O-])cc1)Nc1cc(C(F)(F)F)ccc1F` was “inactive”.

As for `CN1CCN(c2ccnc3ccc(NC(=O)Nc4ccc(Br)cc4)cc23)CC1`, the result was inactive.

For the compound `COc1ccc(Nc2nccc(NCCNC(=O)Nc3cc(C)ccc3C)n2)cc1`, the result was inactive. The value for `CCOc1cc(NC(=O)Nc2ccnc3ccccc23)cc(OC)c1` was “inactive”. Turning to `NC(N)=NC(=O)Nc1cc(Cl)c(Cl)c(Cl)c1`, the outcome was inactive. The value for `CC(C)(C)c1ccc(OCCCON2C(N)=NC(N)=NC2(C)C)cc1` was “inactive”. The value for `COc1cc(OC)cc(-c2nn(-c3ccc([N+](=O)[O-])cc3Cl)c(=S)n2CC2CCCO2)c1` (stereo not given) was “inactive”. The entry for `CN1CCN(c2ccnc3ccc(NC(=O)Cc4ccc5ccccc5c4)cc23)CC1` is “inactive”. Take `O=C(Nc1ccccc1)N(Cc1ccc(-c2ccc(CNC3CCCC3)cc2)cc1)C1CCN(Cc2ccccc2)CC1`: the result was inactive. The value for `CCCCN(CCCC)CCCCNc1c2ccc(Cl)cc2nc2ccc(OC)cc12` was “inactive”; that for `CC(C)(CNC(=O)/C=C/c1ccc(Cl)c(Cl)c1)CNc1cc(=O)c2ccccc2[nH]1` was “inactive”. The value for `CC(C)CNCc1ccc(-c2ccc(CNC3CCN(Cc4ccccc4)CC3)cc2)cc1` was “inactive”.

Turning to `CCN(CC)CCNc1ccnc2[nH]c3ccc(C)cc3c12`, the result was inactive. With `CN1CCN(c2ccnc3ccc(NC(=O)Nc4cccc(C#N)c4)cc23)CC1`, the outcome was inactive. As to `CC(O)C1CCCCN1C(=O)c1cccc(-c2cccc(-c3nc4ccc(C(F)(F)F)cc4[nH]3)c2)c1` (stereo not given), the result was inactive.

The values are drawn from PubChem BioAssay.
